Laboratory results taken from PubChem BioAssay (NCI).
Compounds without any hit were thinned out: in the full panel of roughly 83,000, 20% have a hit.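 Results are percent growth after 48 hours of single-concentration exposure. 100 means growth as in untreated cells, lower positive values show inhibition; negative values down to -100 show cell death.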 Active and inactive are the calls of the source.

system: HOP-92 NSCLC; assay: NCI-60 one-dose screen, 48 h (100 = growth as untreated, 0 = no growth, -100 = all killed); conditions: 10 µM unless noted
Description: Growth inhibition of the HOP-92 human Non-Small Cell Lung tumor cell line is measured as a screen for anti-cancer activity. Cells are grown in 96 well plates and exposed to the test compound for 48 hours. Compounds are tested at a single concentration, which is 10^-5 M for most compounds. The reported endpoint is percent growth (GI% or GIPRCNT), where numbers from 0 - 100% represent growth inhibition, and numbers from -100% - 0 represent cell death. For example, a value of 40 represents 60% growth inhibition. A value of 0 means no net growth occurred over the course of the experiment. A value of -40 indicates 40% of cells at the beginning of the experiment died by the end of the experiment. A value of -100 means all cells are dead at the end of the experiment.
NCI-60 Human Tumor Cell Lines Screen was performed using the standard one-dose NCI protocol, which is described in more detail at https://dtp.cancer.gov/discovery_development/nci-60/default.htm.
Compounds with GIPRCNT values below 10 were considered active. Activity score was based on GIPRCNT using the following formula: […]
Score is 0 for GIPRCNT values of 100 or above, 50 for GIPRCNT values of 0, and 100 for GIPRCNT values of -100.

Structure (SMILES)	growth
O=[N+]([O-])c1c(O)c(CNCCCO)cc(CNCCCO)c1O	90.8% (inactive)
S=c1nc(-c2ccccn2)c(-c2ccccn2)n[nH]1	66.2% (inactive)
COc1ccc(NNS(=O)(=O)O)cc1	80.3% (inactive)
Nc1cc2c(cc1Cl)C(=O)c1ccccc1C2=O	-1.69% (active)
ClCc1cccc2c(CCl)cccc12	89.4% (inactive)
CCOc1ccc(C(=O)NCC(C)C)cc1	103% (inactive)
C=C(OC(C)=O)c1ccccc1	87.5% (inactive)
Nc1ccc(F)c(Cl)c1F	80% (inactive)
CCOC(=O)C(COS(C)(=O)=O)(COS(C)(=O)=O)C(=O)OCC	86% (inactive)
CCCCCCCCNC(=O)C(C)C	90% (inactive)
CCN(CC)CCCC(C)NC(=S)N/N=C(\C)c1ccccn1 (stereo not given)	46.1% (inactive)
CN(CCCN(C)CCC1CCCCC1)CCC1CCCCC1	21.3% (inactive)
COc1ccc2c(ccc[n+]2C)c1	110% (inactive)
C1C[S+]2CC[S+]1CC2	111% (inactive)
NC(=S)N/N=C/c1ccc(Cl)cc1	91% (inactive)
CCCC(OC(C)=O)c1ccc2c(c1)OCO2 (stereo not given)	104% (inactive)
Cc1ccc(Cc2ccc(C)cc2)cc1	97.5% (inactive)
COc1cccc(C(=O)NNC(=O)c2cccc3ccccc23)c1	97.2% (inactive)
CCCCCCCCCCCCCCCCCC(=O)NCCNC(=O)CCCCCCCCCCCCCCCCC	37.4% (inactive)
COc1cccc(C(=O)O)c1OC	92.5% (inactive)

Structure (SMILES)	growth
FC(F)(F)c1cc(NC2=NCCN=C(Nc3cc(C(F)(F)F)cc(C(F)(F)F)c3)SS2)cc(C(F)(F)F)c1	0.524% (active)
CCN1CCCC(N2c3ccccc3Sc3ccccc32)C1 (stereo not given)	74% (inactive)
CCOc1ccncc1[N+](=O)[O-]	102% (inactive)
CNc1ccccc1C(N)=O	110% (inactive)
NC(CSSCC(N)C(=O)O)C(=O)O (stereo not given)	17.3% (inactive)
CCOC(=O)CNC(=O)Sc1ccc(C(C)(C)C)cc1	138% (inactive)
Cc1cc(C(=O)NN)c(C#N)c(=O)[nH]1	87.2% (inactive)
NS(=O)(=O)c1cc(=O)[nH]c(=O)[nH]1	172% (inactive)
O=C(NCCc1ccccc1)/C(=C\c1ccc(Cl)cc1Cl)NC(=O)c1ccccc1	80.5% (inactive)
COC(=O)c1ccc([N+](=O)[O-])c(C)c1	90.4% (inactive)
CCCCN(C=S)CCCC	93.8% (inactive)
Cc1ccc(N)c(S(=O)(=O)O)c1	112% (inactive)
O=C(NC(=S)N1CC=CCC1)c1ccccc1	104% (inactive)
CC(=O)OC/C(C)=C\CC(C)COC(C)=O (stereo not given)	69.8% (inactive)
CC(=O)NNC(=S)N/C=C/c1c(C)ccc([N+](=O)[O-])c1[N+](=O)[O-]	100% (inactive)
Cc1ccc2[nH]c3ccccc3c2c1	100% (inactive)
CN=S(=O)(OCCCCCOS(=O)(=NC)c1ccc(C)cc1)c1ccc(C)cc1 (stereo not given)	59.2% (inactive)
CCNC(=O)Oc1ccc[nH]c1=O	94% (inactive)
C=CCNC(=S)N/C=C(/C(=O)c1ccccc1)c1ccccc1	95.7% (inactive)
CCOS(=O)(=O)c1ccc([N+](=O)[O-])cc1	99.4% (inactive)
